For four molecules, outcome and AC50 results are on record in PubChem BioAssay (EPA / NIEHS).

By AC50 is commonly meant the midpoint of the concentration-response curve, whichever way the signal moves.

Experiment [1] in a line: ATG_DR4_LXR_CIS: Attagene CIS-FACTORIAL HepG2 Assay for human Liver X Receptor (LXR), DR4 submotif (AID 2282929). To be noted: HepG2 Attagene DR4 cis-reporter, mRNA transcription; actives raise or lower the signal. An outline of the steps: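 Fluorescence intensity of labelled reporter cDNA fragments, separated by capillary electrophoresis, gives the signal. HepG2 cells bearing cis-regulated reporter constructs were treated 24 h; activity fitted bidirectionally relative to DMSO negative control.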

Experiment [2] is described as follows: ATG_Ets_CIS: Attagene CIS-FACTORIAL HepG2 Assay for human Erythroblast Transformation Specific (ETS) (AID 2282941). To be noted: HepG2 ETS cis-reporter transcription, actives raise or lower the signal. Summed up: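 Multiplexed reporter transcript profiling: HepG2, 24 h treatment, total RNA to cDNA, PCR, 6-FAM labelling, HpaI cut, capillary electrophoresis. Gain- or loss-of-signal fitted against DMSO.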

Experiment [3] in a line: ATG_M_06_CIS: Attagene CIS-FACTORIAL HepG2 Assay for M06 Transcription Factor (Internal Marker) (AID 2282950). To be noted: HepG2 Attagene CIS-FACTORIAL M06 internal marker reporter; actives raise or lower the signal. Summed up:
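Measured 24 h post-dosing in transiently transfected HepG2 cells, this internal-marker endpoint reports reporter mRNA via RT-PCR with fluorescent primer extension and capillary electrophoresis. DMSO served as negative control and baseline for bidirectional fitting.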

In experiment [4] the target is Hypoxia-inducible factor 1-alpha (Homo sapiens) (UniProt Q16665). Nature of the experiment: ATG_HIF1a_CIS: Attagene CIS-FACTORIAL HepG2 Assay for human Hypoxia Inducible Factor 1 (HIF1A) (AID 2282951). To be noted: HepG2 Attagene cis-factorial HIF1a reporter transcription; actives raise or lower the signal. An outline of the steps:
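Fluorescence intensity of capillary-separated, 6-FAM-labelled reporter amplicons gives mRNA induction in HepG2 cells carrying transfected cis-promoter reporter units; cells exposed 24 h, responses fitted up or down from DMSO.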

Experiment [5] addresses Hepatocyte nuclear factor 6 (Homo sapiens) (UniProt Q9UBC0). Nature of the experiment: ATG_HNF6_CIS: Attagene CIS-FACTORIAL HepG2 Assay for human Hepatocyte Nuclear Factor 6 (HNF6) (AID 2282952). To be noted: HepG2 Attagene cis-factorial HNF6 reporter transcription; actives raise or lower the signal. An outline of the steps: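 Endogenous factor activity read in transiently transfected HepG2 via promoter-regulated reporter transcripts. RNA harvested 24 h post-dosing, reverse-transcribed, PCR-amplified, FAM-labelled, HpaI-digested and resolved by capillary electrophoresis; fitted in both directions against DMSO.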

Experiment [6] addresses Heat shock factor protein 1 (Homo sapiens) (UniProt Q00613). Nature of the experiment: ATG_HSE_CIS: Attagene CIS-FACTORIAL HepG2 Assay for human Heat Shock Transcription Factor 1 (HSE) (AID 2282953). To be noted: HepG2 HSE cis-reporter, Attagene RNA transcription; actives raise or lower the signal. Summed up: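 Reporter mRNA induction in HepG2 is measured 24 h after dosing, using transiently transfected multiplexed cis-regulated reporter units. Signal comes from capillary electrophoresis of labelled RT-PCR products, with DMSO as negative control.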

Experiment [7] in a line: ATG_Sox_CIS: Attagene CIS-FACTORIAL HepG2 Assay for human SRY-box transcription factor (SOX) (AID 2282960). To be noted: HepG2 Attagene cis-factorial SOX reporter, mRNA; actives raise or lower the signal. An outline of the steps:
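Measures mRNA induction of a SOX1-associated reporter in HepG2 after 24 h dosing. Fluorescently labelled RT-PCR fragments are separated by capillary electrophoresis, and gain or loss relative to DMSO control is fitted.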

A short description of experiment [8]: ATG_TA_CIS: Attagene CIS-FACTORIAL HepG2 Assay for human TA Basal Promoter (AID 2282964). To be noted: HepG2 Attagene CIS-factorial TA basal promoter reporter; actives raise or lower the signal. An outline of the steps:
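Cis-factorial format in HepG2: reporters report endogenous factors, not chimeric Gal4 fusions. After 24 h treatment, reporter transcripts were measured by RT-PCR-capillary electrophoresis fluorescence, analysed bidirectionally versus DMSO.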

Experiment [9] can be described thus: ATG_TCF_b_cat_CIS: Attagene CIS-FACTORIAL HepG2 Assay for human T-Cell-Factor with beta-catenin (TCF/b-cat) (AID 2282965). To be noted: HepG2 TCF/beta-catenin cis-reporter transcription, actives raise or lower the signal. Summed up: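 Measured: reporter mRNA in HepG2 transiently transfected with cis-promoter reporter units, 24 h after chemical addition. Fitting was bidirectional, DMSO as negative control.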

The nature of experiment [10]: ATG_TAL_CIS: Attagene CIS-FACTORIAL HepG2 Assay for human TAL Basal Promoter (AID 2282966).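 Further: background control endpoint measuring basal TAL promoter reporter mRNA not a specific factor.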 To be noted: HepG2 Attagene cis-factorial TAL promoter reporter; actives raise or lower the signal. An outline of the steps:
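Background-control endpoint: basal TAL promoter reporter transcripts in transiently transfected HepG2, measured 24 h after dosing. Read-out by RT-PCR with fluorescent primer extension and capillary electrophoresis; gain or loss of signal fitted relative to DMSO.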

Experiment [11] in a line: ATG_TGFb_CIS: Attagene CIS-FACTORIAL HepG2 Assay for human Transforming Growth Factor (TGF) (AID 2282967). To be noted: HepG2 Attagene CIS TGFb reporter, mRNA transcription; actives raise or lower the signal. Summed up: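 Multiplexed cis-reporter HepG2 system, 24 h treatment; mRNA induction read by fluorescence after RT-PCR and CE; DMSO negative control, bidirectional curve fitting.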

The target in experiment [12] is X-box-binding protein 1 (Homo sapiens) (UniProt P17861). Nature of the experiment: ATG_Xbp1_CIS: Attagene CIS-FACTORIAL HepG2 Assay for human X-box Binding Protein 1 (XBP1) (AID 2282972). To be noted: HepG2 XBP1 cis-element reporter, Attagene multiplex; actives raise or lower the signal. Summed up:
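Human hepatoma HepG2, cis-element reporter system, 24 h treatment; mRNA quantified by RT-PCR/CE fluorescence; fit relative to DMSO.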

The target of experiment [13] is Transcriptional activator Myb (Homo sapiens) (UniProt P10242). Kind of experiment: ATG_Myb_CIS: Attagene CIS-FACTORIAL HepG2 Assay for human Myeloblastosis (Myb) Proto-Oncogene Transcription Factor (AID 2282986). To be noted: HepG2 Attagene CIS-FACTORIAL Myb reporter transcription; actives raise or lower the signal. Summed up: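 Transiently transfected HepG2 cells, treated 24 h. Reporter mRNA quantified by RT-PCR/capillary electrophoresis; bidirectional fit relative to DMSO.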
Sequence of Transcriptional activator Myb (Homo sapiens) (P10242 whole entry, looked up): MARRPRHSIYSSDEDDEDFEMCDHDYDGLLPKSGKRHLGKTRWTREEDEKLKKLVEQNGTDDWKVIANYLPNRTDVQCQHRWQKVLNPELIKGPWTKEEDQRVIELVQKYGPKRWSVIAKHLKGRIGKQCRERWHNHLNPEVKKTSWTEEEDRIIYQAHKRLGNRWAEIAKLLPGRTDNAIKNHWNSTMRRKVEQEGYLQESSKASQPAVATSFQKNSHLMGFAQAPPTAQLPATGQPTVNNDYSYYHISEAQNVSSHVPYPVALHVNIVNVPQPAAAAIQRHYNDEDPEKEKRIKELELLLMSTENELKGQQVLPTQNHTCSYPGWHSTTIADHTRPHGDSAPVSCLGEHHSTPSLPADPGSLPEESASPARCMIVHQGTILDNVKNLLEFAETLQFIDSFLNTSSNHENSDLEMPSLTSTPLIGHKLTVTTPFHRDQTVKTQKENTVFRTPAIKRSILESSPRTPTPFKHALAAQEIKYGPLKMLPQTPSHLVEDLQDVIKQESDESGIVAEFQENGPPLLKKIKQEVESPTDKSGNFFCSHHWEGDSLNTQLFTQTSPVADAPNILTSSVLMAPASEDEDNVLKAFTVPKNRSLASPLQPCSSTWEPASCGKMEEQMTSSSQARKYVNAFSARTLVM

For experiment [14], the target named is Nuclear respiratory factor 1 (Homo sapiens) (UniProt Q16656). Kind of experiment: ATG_NRF1_CIS: Attagene CIS-FACTORIAL HepG2 Assay for human Nuclear Respiratory Factor 1 (NRF1) Orphan Gene (AID 2282987). To be noted: HepG2 NRF1 cis-element reporter, Attagene multiplex; actives raise or lower the signal. Summed up: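 Cells (HepG2, transient MRTU transfection) are exposed to compound for 24 h, then RNA isolated and reporter mRNA amplified and fluorescently labelled. Fragments are separated by capillary electrophoresis; signal change is fitted bidirectionally relative to DMSO.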
Sequence of Nuclear respiratory factor 1 (Homo sapiens) (Q16656 whole entry, looked up, the tested form may be a part): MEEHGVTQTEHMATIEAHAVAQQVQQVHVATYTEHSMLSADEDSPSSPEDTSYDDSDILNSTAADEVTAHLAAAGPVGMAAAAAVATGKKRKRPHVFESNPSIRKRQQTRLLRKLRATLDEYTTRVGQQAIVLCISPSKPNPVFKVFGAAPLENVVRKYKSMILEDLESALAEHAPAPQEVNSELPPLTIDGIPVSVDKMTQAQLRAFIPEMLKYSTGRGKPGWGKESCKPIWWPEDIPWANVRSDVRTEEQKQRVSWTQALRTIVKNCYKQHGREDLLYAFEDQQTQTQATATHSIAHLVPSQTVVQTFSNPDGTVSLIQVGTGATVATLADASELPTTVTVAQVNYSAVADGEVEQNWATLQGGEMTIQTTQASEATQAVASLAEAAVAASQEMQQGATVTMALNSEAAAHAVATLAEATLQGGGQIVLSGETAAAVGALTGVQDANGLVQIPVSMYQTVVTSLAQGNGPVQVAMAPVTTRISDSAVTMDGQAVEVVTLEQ

In experiment [15] the target is Myc proto-oncogene protein (Homo sapiens) (UniProt P01106). Kind of experiment: ATG_Myc_CIS: Attagene CIS-FACTORIAL HepG2 Assay for human Myelocytomatosis (Myc) Proto-Oncogene Transcription Factor (AID 2282990). To be noted: HepG2, Attagene cis-reporter transcription factor activity; actives raise or lower the signal. Summed up:
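Cells of the HepG2 human liver line bear multiple cis-driven reporter transcription units. Reporter mRNA after 24 h exposure is reverse-transcribed, amplified, labelled and resolved by capillary electrophoresis, with gain- or loss-of-signal fitting relative to DMSO.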

The nature of experiment [16]: ATG_NRF2_ARE_CIS: Attagene CIS-FACTORIAL HepG2 Assay for human Nuclear Factor Erythroid 2 Related Factor 2 (NFR2) response to Antioxidant Response Elements (ARE) (AID 2282992). To be noted: HepG2 Attagene ARE/NRF2 reporter, transcription factor activity; actives raise or lower the signal. Summed up:
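Fluorescence intensity of reporter-specific cDNA fragments, separated by capillary electrophoresis, reflects mRNA induction in transfected HepG2 cells at 24 h. Activity is fitted bidirectionally, DMSO serving as baseline.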

Experiment [17] can be described thus: ATG_Oct_MLP_CIS: Attagene CIS-FACTORIAL HepG2 Assay for human Octamer-Binding Transcription Factor (Oct) (AID 2282993). To be noted: HepG2 Attagene cis-factorial Oct reporter, mRNA; actives raise or lower the signal. Summed up: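 After 24 h compound exposure, transfected HepG2 cells were lysed for total RNA; reporter-specific cDNA was PCR-amplified, fluorescently labelled and sized by capillary electrophoresis. Bidirectional curve fitting used DMSO as baseline.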

Experiment [18] deals with Nuclear receptor subfamily 1 group I member 2 (Homo sapiens) (UniProt O75469). Nature of the experiment: ATG_PXR_TRANS: Attagene TRANS-FACTORIAL HepG2 Assay for human Pregnane X Receptor (PXR) (AID 2283008; active means hit-call score of the fitted dose curve at least 0.9, where 1 is the maximum). Summed up: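 Transient HepG2 transfectants carrying multiplexed reporter transcription units; PXR activity read through a Gal4 chimera. 24 h exposure. RT-PCR/CE fluorescence; upward curve fit referenced to DMSO.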
Sequence of Nuclear receptor subfamily 1 group I member 2 (Homo sapiens) (O75469 whole entry, looked up, the tested form may be a part): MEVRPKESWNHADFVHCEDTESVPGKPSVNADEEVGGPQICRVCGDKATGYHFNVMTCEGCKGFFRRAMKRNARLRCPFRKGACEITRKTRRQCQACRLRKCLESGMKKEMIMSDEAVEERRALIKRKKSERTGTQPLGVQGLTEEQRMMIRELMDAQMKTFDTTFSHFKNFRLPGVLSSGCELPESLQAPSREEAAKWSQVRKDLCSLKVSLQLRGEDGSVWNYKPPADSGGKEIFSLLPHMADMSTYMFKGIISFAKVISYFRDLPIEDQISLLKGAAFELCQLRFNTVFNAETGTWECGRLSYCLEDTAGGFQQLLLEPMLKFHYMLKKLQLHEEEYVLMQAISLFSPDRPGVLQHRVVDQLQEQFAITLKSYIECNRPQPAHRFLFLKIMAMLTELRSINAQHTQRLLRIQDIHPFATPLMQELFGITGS

The nature of experiment [19]: ATG_XTT_Cytotoxicity: Cytotoxicity Assessment in the Attagene TRANS-FACTORIAL HepG2 Assay (AID 2283584; active means hit-call score of the fitted dose curve at least 0.9, where 1 is the maximum). Summed up: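 Viability endpoint from XTT after 24 h chemical exposure of reporter-transfected human HepG2 liver cells; signal loss fitted relative to DMSO negative control.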
Experiment [20] addresses Cellular tumor antigen p53 (Homo sapiens) (UniProt P04637). Kind of experiment: ATG_p53_CIS: Attagene CIS-FACTORIAL HepG2 Assay for human p53 Transcription Factor (AID 2282994). To be noted: HepG2 p53 cis-element reporter, Attagene mRNA; actives raise or lower the signal. An outline of the steps:
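Transiently transfected HepG2 (multiple cis reporter transcription units); exposure 24 h; reporter RNA via RT-PCR, 6-FAM extension, 2 h HpaI digest at 37 C, CE detection; DMSO baseline.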

Molecules are shown by their SMILES. Results filed as inconclusive are left out. Calls of active or inactive are those of the source. How the source made its calls, unless noted: active means hit-call score of the fitted dose curve at least 0.9, where 1 is the maximum; inactive means score below 0.9.

Sequence of Hypoxia-inducible factor 1-alpha (Homo sapiens) (Q16665 whole entry, looked up): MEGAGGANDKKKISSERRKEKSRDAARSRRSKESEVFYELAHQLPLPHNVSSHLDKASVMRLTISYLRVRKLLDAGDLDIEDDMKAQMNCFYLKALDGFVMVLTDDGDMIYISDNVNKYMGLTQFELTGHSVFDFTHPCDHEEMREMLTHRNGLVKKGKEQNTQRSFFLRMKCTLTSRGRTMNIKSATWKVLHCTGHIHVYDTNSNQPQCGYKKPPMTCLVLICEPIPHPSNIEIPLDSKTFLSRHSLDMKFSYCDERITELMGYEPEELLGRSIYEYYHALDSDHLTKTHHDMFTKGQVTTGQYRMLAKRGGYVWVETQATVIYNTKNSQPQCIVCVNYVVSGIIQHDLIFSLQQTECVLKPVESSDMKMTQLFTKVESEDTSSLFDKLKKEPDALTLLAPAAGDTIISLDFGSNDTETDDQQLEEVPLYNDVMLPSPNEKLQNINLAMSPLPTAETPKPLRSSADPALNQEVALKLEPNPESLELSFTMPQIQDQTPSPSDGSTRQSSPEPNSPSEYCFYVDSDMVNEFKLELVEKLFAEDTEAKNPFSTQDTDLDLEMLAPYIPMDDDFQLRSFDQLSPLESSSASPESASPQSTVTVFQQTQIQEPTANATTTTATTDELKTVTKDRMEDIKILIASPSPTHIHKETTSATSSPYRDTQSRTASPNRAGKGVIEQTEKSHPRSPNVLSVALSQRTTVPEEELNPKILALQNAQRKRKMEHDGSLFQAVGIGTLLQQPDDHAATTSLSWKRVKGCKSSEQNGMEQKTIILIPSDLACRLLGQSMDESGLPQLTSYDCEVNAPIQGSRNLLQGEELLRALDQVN
Sequence of Myc proto-oncogene protein (Homo sapiens) (P01106 whole entry, looked up): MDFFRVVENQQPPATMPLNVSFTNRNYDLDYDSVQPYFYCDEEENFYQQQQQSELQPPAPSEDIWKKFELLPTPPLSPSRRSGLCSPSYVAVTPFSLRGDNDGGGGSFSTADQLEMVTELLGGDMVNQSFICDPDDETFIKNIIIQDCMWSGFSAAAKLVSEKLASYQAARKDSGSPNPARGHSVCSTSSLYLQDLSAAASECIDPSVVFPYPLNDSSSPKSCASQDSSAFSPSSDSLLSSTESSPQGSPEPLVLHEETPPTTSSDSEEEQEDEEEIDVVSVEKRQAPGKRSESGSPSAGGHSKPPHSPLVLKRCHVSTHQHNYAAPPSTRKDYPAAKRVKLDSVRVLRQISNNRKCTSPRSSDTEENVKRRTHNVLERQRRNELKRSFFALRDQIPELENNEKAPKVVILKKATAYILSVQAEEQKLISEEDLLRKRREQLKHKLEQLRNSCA
Sequence of Hepatocyte nuclear factor 6 (Homo sapiens) (Q9UBC0 whole entry, looked up): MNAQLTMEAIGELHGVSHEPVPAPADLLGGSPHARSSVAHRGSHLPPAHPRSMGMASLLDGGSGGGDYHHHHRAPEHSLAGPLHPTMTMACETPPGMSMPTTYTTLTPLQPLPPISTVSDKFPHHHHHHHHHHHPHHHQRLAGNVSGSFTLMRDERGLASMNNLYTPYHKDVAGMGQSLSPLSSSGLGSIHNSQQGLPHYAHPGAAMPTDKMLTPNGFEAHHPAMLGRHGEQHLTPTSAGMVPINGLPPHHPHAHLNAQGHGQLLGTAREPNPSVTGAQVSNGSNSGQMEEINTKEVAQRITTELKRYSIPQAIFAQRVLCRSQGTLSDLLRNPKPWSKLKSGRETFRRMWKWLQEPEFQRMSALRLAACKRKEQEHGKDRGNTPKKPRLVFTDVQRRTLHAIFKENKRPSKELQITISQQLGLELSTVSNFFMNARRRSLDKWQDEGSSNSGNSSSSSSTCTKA
Sequence of Heat shock factor protein 1 (Homo sapiens) (Q00613 whole entry, looked up): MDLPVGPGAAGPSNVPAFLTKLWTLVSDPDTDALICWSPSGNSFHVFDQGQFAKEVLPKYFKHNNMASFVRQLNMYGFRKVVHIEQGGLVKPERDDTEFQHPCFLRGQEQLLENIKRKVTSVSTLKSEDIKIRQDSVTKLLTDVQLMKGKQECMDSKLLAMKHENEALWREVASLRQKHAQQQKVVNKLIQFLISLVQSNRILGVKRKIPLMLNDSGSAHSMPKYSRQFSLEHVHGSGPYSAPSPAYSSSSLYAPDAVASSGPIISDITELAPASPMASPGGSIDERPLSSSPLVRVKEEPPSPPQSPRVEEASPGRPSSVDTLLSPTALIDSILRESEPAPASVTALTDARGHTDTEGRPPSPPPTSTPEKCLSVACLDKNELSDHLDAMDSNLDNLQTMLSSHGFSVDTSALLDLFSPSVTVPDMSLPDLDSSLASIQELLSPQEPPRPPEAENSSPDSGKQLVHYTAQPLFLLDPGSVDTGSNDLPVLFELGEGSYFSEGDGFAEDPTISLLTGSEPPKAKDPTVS
Sequence of X-box-binding protein 1 (Homo sapiens) (P17861 whole entry, looked up): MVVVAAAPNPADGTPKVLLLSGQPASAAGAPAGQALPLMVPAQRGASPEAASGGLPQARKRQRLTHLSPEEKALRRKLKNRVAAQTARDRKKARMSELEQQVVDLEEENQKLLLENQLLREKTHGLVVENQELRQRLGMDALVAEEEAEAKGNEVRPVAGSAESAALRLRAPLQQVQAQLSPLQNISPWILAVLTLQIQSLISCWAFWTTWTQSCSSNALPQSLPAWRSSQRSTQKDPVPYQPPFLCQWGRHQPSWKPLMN
Sequence of Cellular tumor antigen p53 (Homo sapiens) (P04637 whole entry, looked up): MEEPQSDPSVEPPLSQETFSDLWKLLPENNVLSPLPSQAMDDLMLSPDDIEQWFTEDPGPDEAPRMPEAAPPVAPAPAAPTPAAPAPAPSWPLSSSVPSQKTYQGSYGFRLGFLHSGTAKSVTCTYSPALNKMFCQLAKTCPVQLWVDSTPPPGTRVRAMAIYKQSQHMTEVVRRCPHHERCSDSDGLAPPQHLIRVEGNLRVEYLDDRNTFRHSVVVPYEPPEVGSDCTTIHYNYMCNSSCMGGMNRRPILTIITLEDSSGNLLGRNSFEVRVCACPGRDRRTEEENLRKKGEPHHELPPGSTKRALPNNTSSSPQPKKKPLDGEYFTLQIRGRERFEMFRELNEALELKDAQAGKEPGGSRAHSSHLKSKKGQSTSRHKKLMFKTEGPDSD

On to `O=C(Oc1ccccc1)c1ccccc1`, for which the molecule was classed as inactive in experiment [1], in [2], in [3], in [4], in experiment [5] and in experiment [6]. Besides, the molecule was classed as inactive in [7], in experiment [8], in experiment [9], in experiment [10], in experiment [11] and in experiment [12]. Besides, the result in [13], in experiment [14], in experiment [15], in [16], in experiment [17] and in experiment [18] was inactive. The outcome in experiment [19] was inactive.

`COC(=O)CCSCCC(=O)OC`: the molecule was called inactive in [1], in experiment [3], in experiment [4], in [5], in [6] and in [8]. For the same molecule, the result in experiment [9], in experiment [11], in [12], in [13], in experiment [14] and in [15] was inactive. Moreover, the molecule was called inactive in experiment [16], in experiment [17], in experiment [18] and in experiment [19].

Consider `Cc1ccccc1S(=O)(=O)O`, for which the molecule was classed as inactive in [1], in experiment [2], in experiment [3], in [4], in experiment [5] and in experiment [6]. For the same molecule, the call in [8], in [9], in [10], in experiment [11], in experiment [12] and in experiment [13] was inactive. Also, the outcome in experiment [14], in experiment [15], in experiment [16], in experiment [17], in experiment [20] and in experiment [19] was inactive. Further, the AC50 in experiment [7] is 27 µM (active).

As to `CO[Si](CCCNCCN)(OC)OC`, the call in [1], in experiment [2], in experiment [4], in experiment [5], in [6] and in experiment [7] was inactive. The outcome in [8], in experiment [9], in experiment [10], in experiment [11], in experiment [12] and in experiment [13] was inactive. Moreover, the molecule was called inactive in experiment [14], in experiment [15], in experiment [16], in [17] and in experiment [19].
